Laboratory results reported in PubChem BioAssay.
Active and inactive are the calls of the source. Unless noted, how the calls were made is not given here.

Experiments:
[1] = test system: XIP peptide (Xip251-270) binding; experiment: small-molecule binders of XIP peptide, primary screen, biochemical, small-molecule microarray, fluorescence 635/667 nm, 0.1 µg/mL protein (AID 1182); conditions: fluorescent protein binding, 635 nm, higher = more signal, called active from +8 up or from −8 down
[2] = test system: XIP peptide (Xip251-270); experiment: small-molecule binders of XIP peptide, primary screen, biochemical, small-molecule microarray, fluorescence 635/667 nm, 0.5 µg/mL protein (AID 1183); conditions: small-molecule microarray binding, fluorescence 635 nm; higher = more signal
[3] = Plasmodium falciparum growth inhibition, primary screen, strain 3D7, DAPI fluorescence, 100 nL (AID 1184);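 further: parasites grown inside human red blood cells in medium with human serum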; conditions: P. falciparum 3D7 growth, 3 d, higher = more signal
[4] = target: Homeobox protein Hox-A13 (Mus musculus) (UniProt Q62424); experiment: inhibitors of HoxA13-DNA binding, primary screen, biochemical, fluorescence polarization, labeled oligonucleotide (AID 1185); conditions: 15 min, higher = more signal, called active from +8 up or from −8 down
[5] = inhibitors of hydroxyurea-induced Chk1 phosphorylation, primary screen, imaging, HeLa, phospho-Chk1 antibody, percent positive cells (AID 1186); conditions: hydroxyurea-induced phospho-Chk1 immunofluorescence imaging, higher = more signal
[6] = inhibitors of hydroxyurea-induced Chk1 phosphorylation, primary screen, imaging, HeLa, phospho-Chk1 nuclear intensity (AID 1187); conditions: hydroxyurea-induced phospho-Chk1 immunofluorescence imaging, higher = more signal

Sequence of Homeobox protein Hox-A13 (Mus musculus) (Q62424 whole entry, looked up): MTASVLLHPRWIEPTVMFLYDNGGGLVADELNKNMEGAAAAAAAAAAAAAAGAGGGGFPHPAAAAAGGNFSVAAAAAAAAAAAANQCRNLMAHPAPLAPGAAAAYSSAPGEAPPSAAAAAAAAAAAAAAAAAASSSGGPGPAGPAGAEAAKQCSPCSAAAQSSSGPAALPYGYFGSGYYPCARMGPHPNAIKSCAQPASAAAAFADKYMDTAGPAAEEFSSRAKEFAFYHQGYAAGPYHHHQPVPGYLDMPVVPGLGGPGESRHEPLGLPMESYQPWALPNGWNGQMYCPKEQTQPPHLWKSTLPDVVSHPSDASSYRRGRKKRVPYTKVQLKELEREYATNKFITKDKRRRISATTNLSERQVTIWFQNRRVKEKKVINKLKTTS

## COCCOC(=O)N1C(=O)[C@@]2(c3ccccc31)[C@H](c1ccccc1OCCO)N1[C@H](c3ccccc3)[C@H](c3ccccc3)OC(=O)[C@H]1[C@@H]2C(=O)N1CCc2cc(OC)c(OC)cc2C1
[1]
  composite z-score: 0.159 (inactive)
[2]
  composite z-score: 0.84
[3]
  z-score: -2.46
[4]
  z-score: -2.43 (inactive)
[5]
  z-score: -0.453 (inactive)
[6]
  z-score: -0.193 (inactive)

## CC(C)(C)OC(=O)CC[C@@]1(C(=O)N2CCCCC2)N=C(c2ccc(OCCCO)cc2)O[C@@H]1c1ccccc1CN=[N+]=[N-]
[1]
  composite z-score: 1.32 (inactive)
[2]
  composite z-score: 0.824
[3]
  z-score: -2.24
[4]
  z-score: -4.37 (inactive)
[5]
  z-score: -0.325 (inactive)
[6]
  z-score: -0.038 (inactive)

## CCCCC(=C=CC[C@H](O)c1cccc(OCCO)c1)C[C@H](O)COCc1ccccc1
[1]
  composite z-score: 1.4 (inactive)
[2]
  composite z-score: 0.752
[3]
  z-score: -1.88
[4]
  z-score: -4.78 (inactive)
[5]
  z-score: -0.0835 (inactive)
[6]
  z-score: 0.0554 (inactive)

## COCCCNC(=O)[C@]1(CCS(=O)(=O)c2ccccc2)N=C(c2ccc(OCCCO)cc2)O[C@@H]1c1ccccc1
[1]
  composite z-score: 1.47 (inactive)
[2]
  composite z-score: 0.919
[3]
  z-score: -2.13
[4]
  z-score: -4.72 (inactive)
[5]
  z-score: -0.369 (inactive)
[6]
  z-score: -0.42 (inactive)

## COC(=O)C(CC#Cc1ccc2c(c1)[C@]1(C(=O)N2)[C@H](C(=O)N2CCc3cc(OC)c(OC)cc3C2)[C@H]2C(=O)O[C@H](c3ccccc3)[C@H](c3ccccc3)N2[C@@H]1c1ccc(OCCO)cc1)C(=O)OC
[1]
  composite z-score: 0.916 (inactive)
[2]
  composite z-score: 0.761
[3]
  z-score: -1.76
[4]
  z-score: -10.5 (active)
[5]
  z-score: -0.197 (inactive)
[6]
  z-score: 0.277 (inactive)

## NCCCCCCNC(=O)[C@H]1C[C@H]2C(=O)N3CCC[C@H]3C(=O)N2[C@H]1c1ccc(O)cc1
[1]
  composite z-score: -0.118 (inactive)
[2]
  composite z-score: 0.451
[3]
  z-score: 0.0311
[4]
  z-score: -2.4 (inactive)
[5]
  z-score: -0.0342 (inactive)
[6]
  z-score: 0.0369 (inactive)

## C[C@]12C(=O)N(CCCO)[C@@H]3C(=O)N(c4ccc(Cl)cc4)CC=CC31O[C@@H]1/C=C\CCCOC(=O)C12 (stereo partly specified)
[1]
  composite z-score: -0.232 (inactive)
[2]
  composite z-score: -0.271
[3]
  z-score: 0.571
[4]
  z-score: -6.08 (inactive)
[5]
  z-score: -0.647 (inactive)
[6]
  z-score: -0.0294 (inactive)

## C[N+](C)(C)CCCC[C@@H]1NC(=O)[C@H]2C[C@@H](C(=O)NCCCCCCN)[C@@H](c3cccc(OCCO)c3)N2C1=O
[1]
  composite z-score: 1.25 (inactive)
[2]
  composite z-score: 0.527
[3]
  z-score: -0.997
[4]
  z-score: -2.38 (inactive)
[5]
  z-score: -0.699 (inactive)
[6]
  z-score: -0.146 (inactive)

## COC(=O)[C@@]1(Cc2ccc(F)cc2)[C@H]2c3cc(C(=O)N4CCCC4)n(Cc4ccccc4)c3C[C@H]2CN1C(=O)c1ccccc1
[1]
  composite z-score: 0.0584 (inactive)
[2]
  composite z-score: 0.703
[3]
  z-score: -0.443
[4]
  z-score: -3.98 (inactive)
[5]
  z-score: -0.0167 (inactive)
[6]
  z-score: 0.0304 (inactive)

## COCCCNC(=O)[C@@H]1c2ccccc2C(=O)N(Cc2cc(F)cc(C(F)(F)F)c2)[C@H]1c1ccc(CO)cc1
[1]
  composite z-score: -0.0408 (inactive)
[2]
  composite z-score: -0.0784
[3]
  z-score: -0.288
[4]
  z-score: -2.79 (inactive)
[5]
  z-score: 0.0176 (inactive)
[6]
  z-score: -0.299 (inactive)

## C=CC[C@]1(C(=O)N(C)C)N=C(c2ccc(OCCCO)cc2)O[C@H]1c1ccccc1
[1]
  composite z-score: 0.39 (inactive)
[2]
  composite z-score: 0.643
[3]
  z-score: -2.08
[4]
  z-score: -4.25 (inactive)
[5]
  z-score: -0.271 (inactive)
[6]
  z-score: 0.109 (inactive)

## C[C@@]1([C@@H](NC(=O)c2cccs2)c2ccc(-c3ccccc3)cc2)C[C@H]1C1CCCCC1
[1]
  composite z-score: -0.592 (inactive)
[2]
  composite z-score: -0.0139
[3]
  z-score: -0.972
[4]
  z-score: -0.431 (inactive)
[5]
  z-score: 0.193 (inactive)
[6]
  z-score: -0.421 (inactive)

## COCCOC(=O)N1C(=O)[C@@]2(c3cc(C#CCCO)ccc31)[C@H](C(=O)N1CCc3cc(OC)c(OC)cc3C1)[C@H]1C(=O)O[C@H](c3ccccc3)[C@H](c3ccccc3)N1[C@@H]2c1ccc(OCCO)cc1
[1]
  composite z-score: -0.608 (inactive)
[2]
  composite z-score: 0.726
[3]
  z-score: -2.14
[4]
  z-score: 3.13 (inactive)
[5]
  z-score: -0.148 (inactive)
[6]
  z-score: -0.0047 (inactive)

## COC(=O)[C@@]1(Cc2ccccc2)[C@H]2c3cc(C(=O)N(C)C)n(Cc4ccc(O)c(OC)c4)c3C[C@H]2CN1C(=O)c1ccccc1
[1]
  composite z-score: 0.332 (inactive)
[2]
  composite z-score: 0.664
[3]
  z-score: -1.55
[4]
  z-score: -5.2 (inactive)
[5]
  z-score: 0.197 (inactive)
[6]
  z-score: -0.0257 (inactive)

## COC(=O)[C@]1(Cc2ccccc2CN=[N+]=[N-])N=C(c2ccc(OCCCO)cc2)O[C@@H]1c1ccccc1CN=[N+]=[N-]
[1]
  composite z-score: 0.319 (inactive)
[2]
  composite z-score: 0.728
[3]
  z-score: -2.27
[4]
  z-score: 0.13 (inactive)
[5]
  z-score: -0.716 (inactive)
[6]
  z-score: -0.601 (inactive)

## C=C(COC)/C(=C/C[C@@H](OC(=O)c1ccncc1)c1cccc(OCCO)c1)c1cc(C(=O)OC)ccc1OC
[1]
  composite z-score: 0.658 (inactive)
[2]
  composite z-score: 0.657
[3]
  z-score: -2.38
[4]
  z-score: -4.58 (inactive)
[5]
  z-score: 0.0182 (inactive)
[6]
  z-score: 0.527 (inactive)

## CN(C)C(=O)[C@]1(Cc2ccccc2N=[N+]=[N-])N=C(c2ccc(OCCCO)cc2)O[C@@H]1c1ccccc1CN=[N+]=[N-]
[1]
  composite z-score: 0.304 (inactive)
[2]
  composite z-score: 0.312
[3]
  z-score: -2.48
[4]
  z-score: -4.68 (inactive)
[5]
  z-score: -0.191 (inactive)
[6]
  z-score: 0.269 (inactive)

## COC(=O)C(CC#Cc1ccc2c(c1)[C@]1(C(=O)N2)[C@H](c2ccccc2OCCO)N2[C@H](c3ccccc3)[C@H](c3ccccc3)OC(=O)[C@H]2[C@@H]1C(=O)Nc1nc2ccccc2s1)C(=O)OC
[1]
  composite z-score: 1.32 (inactive)
[2]
  composite z-score: 0.727
[3]
  z-score: -2
[4]
  z-score: 0.787 (inactive)
[5]
  z-score: -0.0918 (inactive)
[6]
  z-score: -0.269 (inactive)

## [N-]=[N+]=Nc1ccccc1[C@@H]1OC(c2ccc(OCCCO)cc2)=N[C@]1(CCS(=O)(=O)c1ccccc1)C(=O)NCc1ccccc1
[1]
  composite z-score: 1.44 (inactive)
[2]
  composite z-score: 0.629
[3]
  z-score: -2.27
[4]
  z-score: -1.05 (inactive)
[5]
  z-score: -0.228 (inactive)
[6]
  z-score: -0.184 (inactive)

## O=C1OCC=C[C@H]2OC34C=CCN(CCN5CCOCC5)C(=O)[C@H]3N(CCCCCO)C(=O)[C@@H]4[C@@H]12 (stereo partly specified)
[1]
  composite z-score: 0.102 (inactive)
[2]
  composite z-score: 0.609
[3]
  z-score: -0.285
[4]
  z-score: -6.05 (inactive)
[5]
  z-score: 0.513 (inactive)
[6]
  z-score: -0.209 (inactive)

## CN(C)CCCNC(=O)[C@@]1(Cc2ccccc2I)c2ccccc2C(=O)N(Cc2ccccc2Cl)[C@H]1c1ccc(CO)cc1
[1]
  composite z-score: 0.191 (inactive)
[2]
  composite z-score: 0.774
[3]
  z-score: -2.21
[4]
  z-score: -0.316 (inactive)
[5]
  z-score: -0.022 (inactive)
[6]
  z-score: -0.461 (inactive)
